Screening data from PubChem.
Cardiac RTF inh – cardiac RTF calcium desensitization; IANBD-labeled cardiac RTF, Ca2+ fluorescence; inhibition, % at 7.15 µM; 340,000 compounds, 0.12% hits; AID 493244;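 active means inhibition above the mean inhibition of all tested compounds plus 3 SD, cut at about 17% in these data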;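 further: assay run at fixed EC70 calcium of 1.6 mM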
IDE inh – inhibitors of human insulin-degrading enzyme in cells; 320,000 compounds, 0.41% hits; HEK cells, FAbetaB cleavage, fluorescence polarization; P14735; inhibition, % at 5.59 µM;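 active means percent inhibition above the average of all tested compounds plus 3 SD, set per screening campaign, cut at about 16% in these data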;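 further: IDE supplied by intact live HEK cells; FP after avidin binding of uncleaved biotin substrate so inhibition keeps polarization high; 0% = DMSO wells and 100% = 60 µM reference IDE inhibitor Ii1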
cardiac RTF act – increases calcium sensitivity of human cardiac regulated thin filaments; P19429+P45379; IANBD-labeled TnC RTF fluorescence at EC20 calcium; 0% EC20 calcium, 100% full calcium; activation, % at 7.2 µM; 340,000 compounds, 0.24% hits; AID 493008;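 active means activation above the mean over all tested compounds plus 3 SD, cut at about 30% in these data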;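 further: rise in fluorescence read as greater calcium sensitivity of cardiac thin filaments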
CRFBP-R2 block – CRF-BP/CRF-R2 complex antagonism | HEK293 CRF-R2/CRF-BP, CRF-induced calcium fluorescence | inhibition, % at 11.8 µM | 350,000 compounds, 0.59% hits | AID 588475;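 active means inhibition of the ligand-induced calcium signal above about 50% at the single tested concentration, limit read from the data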
CRFR2-BP ag – CRF-BP/CRF-R2 complex agonism; HEK293 CRF-R2/CRF-BP, calcium dye fluorescence (FLIPR); percent of saturating CRF peptide response; activation, % at 13.2 µM; 350,000 compounds, 0.46% hits; AID 588473;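 active means activation of at least 50%, plus an integration ratio under a set limit after plate pattern correction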;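 further: plate controls were neutral control wells without compound for no effect and CRF at EC100 for full effect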
IDE cell activ – activators of human insulin-degrading enzyme in cells; P14735; HEK cells, FAbeta-B cleavage, fluorescence polarization; 0% vehicle, 100% cell-free pure enzyme wells; activation, % at 5.96 µM; 340,000 compounds, 0.073% hits; AID 493087;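 active means activation above the mean of all tested compounds plus 3 SD, set per screening campaign, cut at about 17% in these data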
IDE inh confirm – cellular human IDE inhibition, confirmation | shares compounds with IDE inh | inhibition, % at 5.59 µM | AID 435028 | HEK cells, FAbetaB cleavage, fluorescence polarization | 1,200 compounds, 51% hits;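 active means mean inhibition across triplicate wells above the cutoff set by the earlier primary insulin-degrading enzyme screen, cut at about 16% in these data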;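 further: 0% = DMSO wells and 100% = 60 µM reference IDE inhibitor Ii1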
HEK cytotox – kills HEK cells in IDE inhibitor counter-screen; shares compounds with IDE inh; HEK293 cytotoxicity, ATP luminescence; inhibition, % at 5.59 µM; 1,200 compounds, 28% hits; AID 449730; in the data active means inhibition above about 22%;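 further: 0% = vehicle wells and 100% = reference cytotoxic drug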
The depositor's hits bear a star; nt = no result given. Sampled rows, rich in hits. Any-hit rate of the full collection: about 1.5%.

SMILES	Cardiac RTF inh	IDE inh	cardiac RTF act	CRFBP-R2 block	CRFR2-BP ag	IDE cell activ	IDE inh confirm	HEK cytotox
O=C(N/N=C/c1cc(Cl)cc([N+](=O)[O-])c1O)c1cccc(S(=O)(=O)N2CCOCC2)c1	8.5	nt	-3.3	0.4	-1.9	0.6	nt	nt
COc1ccc(Br)cc1CN1CCCCCC1	-3.2	-2.9	-1.0	-14.5	2.0	1.6	nt	nt
Cc1ccc(-c2nnnn2-c2ccccc2C(=O)O)cc1	0.3	0.2	3.0	10.6	-0.4	3.1	nt	nt
CN1CCN(c2ccc(NC(=O)c3ccc(C#N)cc3F)cc2Cl)CC1	-5.1	-2.4	2.5	4.4	2.4	-3.3	nt	nt
CC(=O)N(C(C)=O)N1C(=O)c2cccc3c(N4CCOCC4)ccc(c23)C1=O	-45.3	16.9*	25.4	-19.7	42.0	-0.8	6.2	19.4
CCOC(=O)C1CCCN(C2=NC(=O)/C(=C/c3ccc(O)c(OCC)c3)S2)C1 (stereo unspecified)	-5.5	23.4*	2.1	4.9	2.5	-25.3	71.5*	10.6
Cc1ccc(S(=O)(=O)CC(=O)N2CCN(c3ccc([N+](=O)[O-])cc3)CC2)cc1	-1.5	19.0*	3.8	5.5	-1.0	-1.0	1.0	23.2*
O=C(CSc1nnc(-c2cccnc2)n1-c1ccccc1)N1CCN(c2ccc(F)cc2)CC1	0.3	21.0*	3.6	12.5	-0.8	-34.3	10.1	20.6
N#C/C(=C(/O)CSc1ccccn1)c1nc2ccccc2s1	-3.2	30.4*	5.5	14.5	4.0	-1.0	4.5	6.2
CC(C)NC(=S)N1CCN(C/C=C/c2ccccc2)CC1	-9.3	0.6	1.6	-4.7	-2.8	1.6	nt	nt
Cc1nn(Cc2c(F)c(F)c(F)c(F)c2F)c(C)c1NC(=O)c1cccc(COc2ccccc2Cl)c1	-9.8	1.4	-3.3	38.5	0.9	-5.2	nt	nt
COc1cc(/C=N/NC(=O)c2ccncc2)ccc1OC(C)=O	-16.8	0.3	0.4	1.8	-1.0	3.1	nt	nt
CC(=O)Nc1ccc(C2=NNC(=Nc3ccc(S(=O)(=O)N4CCOCC4)cc3)SC2)cc1	-6.4	21.7*	8.1	10.2	-0.1	-29.1	8.5	15.2
O=C(O)CN1C(=O)/C(=C\c2ccc(OC(=O)c3ccco3)cc2)SC1=S	-7.3	35.3*	5.8	-4.3	1.8	-52.6	159.9*	6.5
Cc1cccc(C=Nc2ccc3c4c(cccc24)CC3)c1O	2.2	33.0*	-3.1	6.5	4.3	-1.1	8.9	2.8
Cc1cc(N2CCN(c3nc4ccccc4s3)CC2)n2ncnc2n1	-7.9	16.8*	-6.3	22.6	-0.9	-24.9	6.4	75.5*
Cc1nn(Cc2cccc(F)c2)c(C)c1NC(=O)c1ccc(COc2ccccc2Cl)cc1	-1.3	25.2*	-1.9	32.2	7.8	-35.3	13.3	55.4*
O=c1c2ccccc2sn1-c1ccccc1	-9.3	64.5*	-5.7	7.6	9.1	-19.6	32.0*	97.7*
CSc1ccc(S(=O)(=O)N2CCC(C(=O)NCCN3CCOCC3)CC2)cc1	-4.3	5.1	3.1	-5.3	-1.1	-1.4	nt	nt
CCCCCCCNC1=CC(=O)CC(c2ccccc2)C1 (stereo unspecified)	2.0	2.3	4.6	14.5	-3.0	-0.3	nt	nt
CC1CC(C)CN(CCCNC(=O)c2ccc3c(c2)ncn3C2CCCC2)C1 (stereo unspecified)	-3.5	0.4	2.8	18.0	0.2	6.9	nt	nt
CCOc1ccc(-c2c(C(=O)N/N=C/c3ccc(OC)cc3)nnn2-c2nonc2N)cc1	-0.2	19.6*	-10.3	-168.8	1.2	4.4	4.4	7.3
Cc1cccc(Nc2nc(N)c(C#N)c(CC#N)c2C#N)c1	4.7	25.8*	5.0	-15.8	-0.3	-7.4	18.9*	12.7
O=C1c2cccc3c(N4CCCCC4)ccc(c23)C(=O)N1c1ccccn1	-25.7	74.9*	8.6	-8.9	16.1	-6.8	108.7*	21.1
CCC1=NN(C(=O)c2ccc(Cl)cc2)C(O)(c2ccccc2)C1 (stereo unspecified)	0.4	1.9	2.2	4.0	0.5	2.9	nt	nt
SMILES	Cardiac RTF inh	IDE inh	cardiac RTF act	CRFBP-R2 block	CRFR2-BP ag	IDE cell activ	IDE inh confirm	HEK cytotox
Cn1cccc1/C=C1\CCC/C(=C\c2cccn2C)C1=O	-309.7	71.4*	181.2*	-184.6	154.5*	-73.5	117.5*	23.2*
Cc1cc(C)c([N+](=O)[O-])cc1NCC(=O)N1CCN(c2ccccc2)CC1	1.4	21.8*	1.6	12.9	-1.4	-10.4	7.3	2.8
Cc1ccc(S(=O)(=O)N2C(=O)CCC2C(=O)O/N=C(\N)c2ccccc2)cc1 (stereo unspecified)	-10.8	2.5	-5.4	-15.0	-1.6	0.3	nt	nt
CCN(CC)S(=O)(=O)c1ccc(NS(=O)(=O)CC23CCC(CC2=O)C3(C)C)cc1 (stereo unspecified)	-3.2	-2.6	3.6	24.7	-4.8	7.1	nt	nt
COc1cc2ncnc(NCc3ccccc3F)c2cc1OC	-6.6	2.2	-5.9	-18.4	-4.1	-5.8	nt	nt
COc1ccc2nc(N3CCC(C)CC3)c(C#N)cc2c1	-25.0	2.8	-0.1	-20.7	12.0	-2.1	nt	nt
Cc1nc(-c2ccc(F)cc2)c(CC(=O)N(C)CC(=O)Nc2cccc(F)c2)s1	nt	nt	nt	-6.3	-0.2	nt	nt	nt
O=C(N/N=C/c1cccn1-c1ccc([N+](=O)[O-])cc1)c1cccnc1	-6.7	-2.3	2.4	14.8	-1.1	8.1	nt	nt
CCCN1CCc2c(sc(NC(=S)NC(=O)c3ccccc3)c2C#N)C1	-60.4	38.6*	31.3*	-177.6	148.0*	-33.1	9.4	12.9
Cc1ccc(C)c(NC(=O)c2cc(C)nc3ccccc23)c1	-6.2	4.9	3.5	-0.7	0.3	4.1	nt	nt
COc1ccc2c(c1)c(/C=C/c1cc[n+](C)cc1)cn2C	-77.0	26.9*	74.5*	-4.4	30.4	-19.1	46.7*	43.5*
Cc1nc(-c2ccccc2)sc1-c1n[nH]c(=S)n1C	-8.9	5.2	-2.3	4.9	-2.9	0.7	nt	nt
O=C1/C(=C\c2ccc(O)cc2)SC(=S)N1/N=C/c1ccc(O)cc1	-21.4	75.0*	8.2	-48.0	36.9	-159.7	98.2*	10.7
CCC/C(C#Cc1ccc(N(C)C)cc1)=C1/c2ccccc2C(=O)N1c1ccccc1	-60.5	21.8*	114.2*	-36.5	78.7*	-8.2	15.5	25.6*
O=C(CSc1nnc(-c2ccc(Br)cc2)o1)N1CCN(C(=O)c2ccco2)CC1	-4.5	17.4*	-1.3	5.2	0.8	-14.8	9.3	6.1
N#C/C(=C/c1ccc(-c2ccc(S(=O)(=O)N3CCOCC3)cc2)o1)C(=O)NC1CC1	-0.3	nt	6.0	2.0	0.7	4.3	nt	nt
N#C/C(=C\c1ccc(N2CCOCC2)o1)C(=O)NCC1CCCO1 (stereo unspecified)	-78.3	16.6*	53.3*	-14.2	45.2	-25.7	22.5*	12.1
